Experiment [1] can be described thus: inhibitors of TNFa-induced NFkB p65 translocation, primary screen, imaging, HUVEC, MLSMR starter and 10KST1 sets (AID 438;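 active means inhibition above 20% together with a positive visual image hit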;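 further: compound added about 3h40 before a 20 min TNFalpha stimulation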;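 on inhibition: signal is the nuclear over cytoplasmic p65 intensity ratio per well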). The following applies: HUVEC TNFa-induced p65 nuclear translocation; cell count: measured here: nuclei count (cytotoxicity indicator), at 2.08 µM; inhibition: at 2 µM, stronger effect = higher value, 0% TNFa-plus-vehicle, 100% no-TNFa wells.
Experiment [2] is described as follows: reduction of polyQ htt aggregates in cells – imaging, exon1htt(103Q)mCFP cells, high-content imaging, primary screen (AID 483;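 active means visual image review flags a hit and inhibition of aggregation exceeds 20%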;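 further: compound exposure lasted 3 days before fixation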;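 on nuclei count: percent of the per-plate median nuclei count of sample wells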). The note with it: exon1htt(103Q)mCFP cell line, aggregate imaging, at 2 µM; inhibition of aggregation: stronger effect = higher value; nuclei count: measured here: cell count, toxicity.
Experiment [3] can be described thus: endothelial E-selectin expression blockers – imaging, HUVEC, immunofluorescence, MLSMR starter and 10KST1 sets, primary screen (AID 487;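 active means visually confirmed hit in the image check and inhibition above 20%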;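 on inhibition: signal is fraction of cell area covered by stained E-selectin grains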;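 on nuclei count: 100% = median nuclei count of all wells on the same plate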). The following applies: HUVEC TNFalpha-induced E-selectin immunofluorescence imaging, at 2 µM; inhibition: stronger effect = higher value; nuclei count: measured here: cell number, toxicity.
The target in experiment [4] is Voltage-gated potassium channel subunit beta-2 (Rattus norvegicus) (UniProt P62483). Nature of the experiment: inhibitors of rat Kvbeta2 reductase activity – biochemical, NADPH fluorescence, primary screen (AID 622;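 active means fluorescence slope higher than the sample average by over 3 SD, cut at about -0.22 in these data, passing the limit was not always enough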;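 further: slope of raw intensity against log time taken from 70 to 1610 s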). The note with it: recombinant KvBeta, 4-cyanobenzaldehyde reduction, at 10 µM, stronger effect = higher value.
Experiment [5] shares this target. Nature of the experiment: enhancers of rat Kvbeta2 NADPH turnover – biochemical, NADPH fluorescence, primary screen (AID 623;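 active means NADPH fluorescence slope more negative than the mean of all samples by about 3 SD, 99.7% confidence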;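 further: fluorescence intensity change per second fitted from 20 to 320 s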). The following applies: Recombinant KvBeta, NADPH fluorescence decrease slope, 10 min; at 10 µM; stronger effect = lower value.
Experiment [6] addresses Alpha-2C adrenergic receptor (Homo sapiens) (UniProt P18825). Nature of the experiment: compounds altering alpha2C-coupled GIRK flux – cell-based, HEK293 alpha2C/GIRK1/2, thallium flux, primary screen (AID 624;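 active means fluorescence slope after compound addition differing from the mean of all screened samples at 99.7% confidence, in either direction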;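 further: slope of fluorescence ratio to pre-addition baseline per second over 15 to 24 s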). The following applies: thallium flux BTC fluorescence, at 10 µM, actives lie on both sides.
The nature of experiment [7]: blockers of RIG-like receptor reporter activation – cell-based, Sendai virus stimulus, luciferase, 10K MLSCN set, TLR/RLR signaling modifier project, primary screen (AID 602276;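 active means inhibition at or above 50% at 10 µM; inactive means inhibition below 50%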;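 further: firefly luciferase from ISG56 promoter only with Renilla not read in this screen; 0% = Sendai virus plus DMSO and 100% = medium plus DMSO without virus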). The note with it: HEK293 RL24 IRF3 luciferase reporter, at 10 µM, stronger effect = higher value.
A short description of experiment [8]: TLR3 IRF3 reporter activation blockers – cell-based, poly I:C stimulus, luciferase, 10K MLSCN set, primary screen (AID 602277). The note with it: HEK293-TLR3 RL24 IRF3 luciferase reporter, at 10 µM, stronger effect = higher value.

Activity calls are given as the source filed them.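 How the source made its calls, unless noted: active means inhibition of the reporter signal at or above 50%; inactive means inhibition below 50%.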

Voltage-gated potassium channel subunit beta-2 (Rattus norvegicus), sequence (P62483 whole entry, looked up): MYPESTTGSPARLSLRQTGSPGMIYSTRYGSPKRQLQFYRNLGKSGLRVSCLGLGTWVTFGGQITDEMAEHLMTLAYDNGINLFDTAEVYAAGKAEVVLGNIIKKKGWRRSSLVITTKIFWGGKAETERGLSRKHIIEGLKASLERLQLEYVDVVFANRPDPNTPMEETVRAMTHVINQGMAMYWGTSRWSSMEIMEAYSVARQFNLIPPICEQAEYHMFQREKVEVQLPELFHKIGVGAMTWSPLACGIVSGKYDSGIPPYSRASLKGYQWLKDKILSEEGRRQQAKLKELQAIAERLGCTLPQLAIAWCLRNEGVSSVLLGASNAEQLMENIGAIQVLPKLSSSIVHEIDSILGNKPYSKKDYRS
Alpha-2C adrenergic receptor (Homo sapiens), sequence (P18825 whole entry, looked up): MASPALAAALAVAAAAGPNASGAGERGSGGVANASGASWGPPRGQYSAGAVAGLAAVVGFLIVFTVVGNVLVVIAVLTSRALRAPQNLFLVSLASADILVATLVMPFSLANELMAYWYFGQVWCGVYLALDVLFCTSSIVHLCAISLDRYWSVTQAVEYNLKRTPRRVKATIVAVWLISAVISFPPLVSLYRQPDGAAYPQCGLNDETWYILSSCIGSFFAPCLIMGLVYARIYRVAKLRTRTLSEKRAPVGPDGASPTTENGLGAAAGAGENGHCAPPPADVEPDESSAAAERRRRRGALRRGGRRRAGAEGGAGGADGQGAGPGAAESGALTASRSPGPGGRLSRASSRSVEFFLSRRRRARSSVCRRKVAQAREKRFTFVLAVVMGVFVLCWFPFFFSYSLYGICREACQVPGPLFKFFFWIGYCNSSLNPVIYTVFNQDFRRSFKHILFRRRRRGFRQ

Turning to `COc1ccc(OCCCC(=O)Nc2nncs2)cc1`, in experiment [1], the cell count was 296. The inhibition in experiment [1] is 22.6% (inactive); in experiment [3], -32.3% (inactive); in experiment [7] it was -0.71% (inactive); in experiment [8] it was 5.99% (inactive). In experiment [2], the inhibition of aggregation was 12.8% (inactive). In addition, the nuclei count in experiment [2] was 95.6%; in experiment [3] it was 102%. Besides, the fluorescence slope in experiment [4] is -0.294 (inactive). Also, in experiment [5], the NADPH fluorescence slope was -3.4e-05 (inactive). Moreover, the slope in experiment [6] is 0.00603 (inactive).
As for `CCc1ccc(N2CC(C(=O)OCC(=O)Nc3cc(C)on3)CC2=O)cc1` (centres undefined), the cell count in experiment [1] amounted to 465. Besides, the inhibition in experiment [1] is 5.3% (inactive); in experiment [3] it was -6.8% (inactive); in experiment [7] it was 5.09% (inactive); in experiment [8], 20.1% (inactive). Also, the inhibition of aggregation in experiment [2] was -4.7% (inactive). Besides, the nuclei count turned out to be 102% in experiment [2] and 92.3% in experiment [3]. The fluorescence slope in experiment [4] is -0.368 (inactive). The NADPH fluorescence slope in experiment [5] is -2.5e-05 (inactive). Further, the slope in experiment [6] is 0.00565 (inactive).
Regarding `Nn1c(SCC(=O)Nc2ccc3c(c2)OCO3)nnc1C1CC1`, in experiment [1], the cell count amounted to 363. For the same molecule, the inhibition in experiment [1] is 4.8% (inactive); in experiment [3] it was -16% (inactive); in experiment [7], 4.52% (inactive); in experiment [8], 17.1% (inactive). The inhibition of aggregation in experiment [2] was 0.8% (inactive). The nuclei count in experiment [2] was determined as 100%; in experiment [3] it was 111%. In experiment [4], the fluorescence slope was -0.574 (inactive). The NADPH fluorescence slope in experiment [5] is -5.7e-05 (inactive). Also, the slope in experiment [6] was 0.00672 (inactive).
On to `CCCCCSc1nc2c(cnn2-c2ccccc2)c(=O)[nH]1`, for which, in experiment [1], the cell count is 241. For the same molecule, the inhibition in experiment [1] was -4.9% (inactive); in experiment [3], -35.9% (inactive); in experiment [7], 11.4% (inactive); in experiment [8] it was 27.5% (inactive). Moreover, the inhibition of aggregation in experiment [2] was -3.4% (inactive). Moreover, the values for the nuclei count in experiment [2] and in experiment [3] were 100% and 125%, respectively. Further, the fluorescence slope in experiment [4] is -0.399 (inactive). Also, the NADPH fluorescence slope in experiment [5] is -5.4e-05 (inactive). In experiment [6], the slope is 0.00382 (inactive).
For the molecule `CC1(C)Cc2cccc(OCC(=O)O)c2O1`, the cell count in experiment [1] came to 635. For the same molecule, the inhibition in experiment [1] was -2.7% (inactive); in experiment [3], -111% (inactive); in experiment [7], 11.4% (inactive); in experiment [8], 17.1% (inactive). Besides, the inhibition of aggregation in experiment [2] was -1% (inactive). Besides, the values for the nuclei count in experiment [2] and in experiment [3] were 100% and 108%, respectively. For the same molecule, in experiment [4], the fluorescence slope is -0.423 (inactive). The NADPH fluorescence slope in experiment [5] is -2.7e-05 (inactive). In experiment [6], the slope was 0.00676 (inactive).
In the case of `C=CCNC(=O)CSc1nc2sc(C)c(C)c2c(=O)[nH]1`, the cell count in experiment [1] stood at 590. Moreover, the inhibition in experiment [1] is -3.4% (inactive); in experiment [3], 5.1% (inactive); in experiment [7], 9.71% (inactive); in experiment [8], 21.7% (inactive). In experiment [2], the inhibition of aggregation is 13.2% (inactive). Further, the results for the nuclei count in experiment [2] and in experiment [3] were 91.2% and 112%, respectively. Besides, in experiment [4], the fluorescence slope was -0.556 (inactive). In addition, the NADPH fluorescence slope in experiment [5] is -3.3e-05 (inactive). In addition, the slope in experiment [6] is 0.00731 (inactive).
Consider `O=C(CSc1nnc(Cn2c(=O)sc3ccccc32)n1-c1ccccc1)NCC1CCCO1` (centres undefined), for which, in experiment [1], the cell count stood at 525. Besides, the inhibition in experiment [1] is -6.2% (inactive); in experiment [3], -19.9% (inactive); in experiment [7] it was 12% (inactive); in experiment [8], 37.7% (inactive). Moreover, in experiment [2], the inhibition of aggregation was 1.1% (inactive). For the same molecule, the results for the nuclei count in experiment [2] and in experiment [3] were 106% and 116%, respectively. Further, the fluorescence slope in experiment [4] is -0.583 (inactive). Further, the NADPH fluorescence slope in experiment [5] is -2.3e-05 (inactive). Besides, the slope in experiment [6] was 0.00648 (inactive).
As to `O=C1C(Cl)=C(NCC2CCCO2)C(=O)N1CCc1ccccc1` (centres undefined), the cell count in experiment [1] stood at 711. In addition, the inhibition in experiment [1] is -10% (inactive); in experiment [3], 27.8% (inactive); in experiment [7] it was -53.6% (inactive); in experiment [8], -108% (inactive). Moreover, the inhibition of aggregation in experiment [2] is 9.2% (inactive). For the same molecule, the nuclei count in experiment [2] came to 102%; in experiment [3] it was 107%. In addition, the fluorescence slope in experiment [4] is -0.448 (inactive). Besides, the NADPH fluorescence slope in experiment [5] is 1.5e-05 (inactive). In addition, the slope in experiment [6] was 0.00576 (inactive).
As for `CCOC(=O)c1cccc(NC(=O)c2ccco2)c1`, the cell count in experiment [1] turned out to be 690. Further, the inhibition in experiment [1] is 2.9% (inactive); in experiment [3], 38.8% (inactive); in experiment [7], -16.7% (inactive); in experiment [8], -83.6% (inactive). For the same molecule, the inhibition of aggregation in experiment [2] was -3.3% (inactive). In addition, the results for the nuclei count in experiment [2] and in experiment [3] were 100% and 97%, respectively. The fluorescence slope in experiment [4] is -0.387 (inactive). In addition, the NADPH fluorescence slope in experiment [5] was -6e-05 (inactive). In experiment [6], the slope is 0.00541 (inactive).
In the case of `CCOCC(=O)Nc1nc2c(s1)C(=O)CC(C)(C)C2`, the cell count in experiment [1] was found to be 921. Besides, the inhibition in experiment [1] is 0.6% (inactive); in experiment [3], -70.4% (inactive); in experiment [7], 12.5% (inactive); in experiment [8], 39% (inactive). Besides, the inhibition of aggregation in experiment [2] is -38% (inactive). In addition, the nuclei count in experiment [2] turned out to be 144%; in experiment [3] it was 122%. Moreover, the fluorescence slope in experiment [4] was -0.541 (inactive). The NADPH fluorescence slope in experiment [5] is 2.2e-05 (inactive). In experiment [6], the slope is 0.00739 (inactive).
With `CCOC(=O)/C=C1\SCC(=O)N1Cc1ccc(Br)cc1`, in experiment [1], the cell count was 562. The inhibition in experiment [1] was -4.8% (inactive); in experiment [3], -49.7% (inactive); in experiment [7], 10.8% (inactive); in experiment [8], 20% (inactive). Further, in experiment [2], the inhibition of aggregation was -14.9% (inactive). Further, the nuclei count is 96% in experiment [2] and 116% in experiment [3]. Also, the fluorescence slope in experiment [4] is -0.462 (inactive). Also, in experiment [5], the NADPH fluorescence slope is -0.000366 (inactive). Also, in experiment [6], the slope is 0.00633 (inactive).
Turning to `O=C(CCn1c(=O)oc2ccccc21)NCc1ccco1`, in experiment [1], the cell count is 686. In addition, the inhibition was -5.9% (inactive) in experiment [1], -32.5% (inactive) in experiment [3], -5.54% (inactive) in experiment [7] and 6.8% (inactive) in experiment [8]. For the same molecule, the inhibition of aggregation in experiment [2] is -10% (inactive). For the same molecule, the nuclei count in experiment [2] was determined as 104%; in experiment [3], 127%. Besides, the fluorescence slope in experiment [4] is -0.598 (inactive). Also, the NADPH fluorescence slope in experiment [5] is -5.1e-05 (inactive). The slope in experiment [6] was 0.00749 (inactive).
On to `CCOC(=O)N1CCN(C(=O)CN(c2ccc(C)cc2)S(=O)(=O)c2c(C)noc2C)CC1`, for which the cell count in experiment [1] is 565. In addition, the inhibition in experiment [1] was -28.3% (inactive); in experiment [3], -36.7% (inactive); in experiment [7] it was 18.5% (inactive); in experiment [8], 30.7% (inactive). Besides, the inhibition of aggregation in experiment [2] is -13% (inactive). Further, the nuclei count in experiment [2] is 103%; in experiment [3], 108%. The fluorescence slope in experiment [4] was -0.617 (inactive). Besides, the NADPH fluorescence slope in experiment [5] is 1.1e-05 (inactive). For the same molecule, in experiment [6], the slope was 0.00556 (inactive).
Take `CCOC(=O)Cc1nnc2c(Nc3ccccc3F)nc3nonc3n12`: the cell count in experiment [1] came to 631. In addition, the inhibition in experiment [1] is -9.1% (inactive); in experiment [3], -38.4% (inactive); in experiment [7] it was 7.74% (inactive); in experiment [8] it was -15.3% (inactive). The inhibition of aggregation in experiment [2] is -25.8% (inactive). For the same molecule, the nuclei count in experiment [2] is 119%; in experiment [3], 142%. For the same molecule, the fluorescence slope in experiment [4] is -0.582 (inactive). For the same molecule, the NADPH fluorescence slope in experiment [5] was -7e-06 (inactive). In experiment [6], the slope was 0.00616 (inactive).

The values above are taken from PubChem BioAssay.
